Records with an inconclusive call do not appear. Values without a mark were called inactive. The source made the active and inactive calls. Calls follow the shape of the full dose curve.
Test: Natriuretic polypeptide receptor (hNpr1) antagonism - Pilot counterscreen GloSensor control cell line (AID 1347045)
Details: HEK293 cGMP GloSensor cells, SNP-stimulated luminescence, 20 min; series mostly up to 38.3 µM; activity change, negative = inhibition: at the top concentration
Method: F. Fan, B. F. Binkowski, B. L. Butler, P. F. Stecha, M. K. Lewis, K. V. Wood, Novel genetically encoded biosensors using firefly luciferase. ACS Chem Biol 3, 346-351 (2008).
PROTOCOL TABLE (as described by Inglese J, Shamu CE and Guy RK. 2007)
SEQUENCE No. (e.g., 1, 2, 3, etc.); […] (e.g., Cells, Incubation, Reagent, etc.); VALUE and DESCRIPTION.
1. Cells. Seed 1500 HEK293 cGMP-sensor cells per well in 4uL into Greiner 1536-well white/solid bottom high base, TC plates.
2. Incubation. Incubate plated cells at 37C in 5% CO2, 95% RH overnight.
3. Reagent. Add 1uL per well GloSensor reagent from Promega (2% final concentration) or CO2 independent media vehicle control to respective columns of Greiner 1536-well plates.
4. Incubation. Incubate plated cells at room temperature for 2 h, protect from light.
5. Compounds. Library compounds and DMSO vehicle control added at 23nL per well, transferred by Pin Tool.
6. Incubation. Incubate plated cells for 30 min. at room temperature, protect from light.
7. Detector. GloSensor baseline pre-read luminescence measured using CCD-based camera (Viewlux).
8. Compound. Add 1uL of sodium nitroprusside (SNP) to 50 uM final concentration to stimulate soluble guanylyl cyclase (GC) or CO2 independent media as vehicle control.
9. Incubation. Incubate treated cells at room temperature for 20 min., protect from light.
10. Detector. GloSensor post-SNP luminescence measured using CCD-based camera (Viewlux).
NOTES (numbers refer to Sequence numbers above; values are from representative experiments)
1. HEK293 cells expressing GIP/pGS-40F were grown to 85-95% confluence (48-72 h) in T175 culture flasks (CO2 independent media supplemented with 10% FBS, 1% Pen/Strep antibiotics, and 1 ug/mL puromycin). Trypsinize and harvest cells from T175 culture flasks and filter through 40 um cell strainer. Cells counted with Invitrogen Countess (30,000,000 - 50,000,000 cells/flask).
2. Cells incubated for 24 h. at 37C in 95% RH incubator with metal lid having gas-exchange holes.
3. Prepare GloSensor Reagent (Promega): Reconstitute GloSensor luciferase substrate by adding 8.2mL Hepes buffer to 250mg substrate, mix well, protect from light and stored at -80C. Prepare a fresh 12% GloSensor solution in CO2 independent supplemented plating media (see above). Mix well and store at ambient temperature, protected from light. 1uL 12% GloSensor Luciferase Reagent added (2% final concentration) to respective columns of 9 x 1536-well Greiner plate with BioRaptr, 1uL CO2 independent plating media added to respective columns as vehicle control with BioRaptr.
4. Cells incubated for 2 h. at ambient temperature, protected from light with metal lid having gas-exchange holes.
5. 23nL of LOPAC128 library compounds (7 plates) or DMSO vehicle control transferred to 9 Greiner white/solid bottom high base, TC plates in 7 interplate 1:5 titrations (see Yasgar, A. et al. 2008) with Pintool. Two of the 9 plates are DMSO-only in compound field at beginning and end of compound library-treated plates.
6. Cells incubated for 30-50 min. at ambient temperature protected from light with metal lid having gas-exchange holes.
7. Read GloSensor + Antagonist/Compound baseline Luminescence on the ViewLux [Exposure, 30 s; Gain, High; Speed, Slow; Binning, 2X]
8. SNP solution prepared at 500 mM (in H2O) stock concentration. From this a working dilution was prepared at 300 uM in CO2 Independent media. 1uL of 300 uM SNP (50 uM final concentration) or CO2 Independent media vehicle control dispensed into respective columns of 9 x Greiner 1536-well white/solid bottom, tissue culture plates with BioRaptr.
9. Cells incubated for 20 min. at ambient temperature, protected from light with metal lid having gas-exchange holes.
10. Read final luminescence on the ViewLux. [Exposure, 30 s; Gain, High; Speed, Slow; Binning, 2X.]
[…]
% is scaled to controls: 0 for no effect and ±100 for the full control effect; potency is read from the fitted curve at half-maximal effect.

Compound | activity change, negative = inhibition | Potency
Nc1nc(N)c2nc(CNc3ccc(C(=O)NC(CCC(=O)O)C(=O)O)cc3)cnc2n1 (centres undefined) | 22.6% | –
CC1=C(C(=O)O)N2C(=O)[C@@H](NC(=O)C(N)c3ccccc3)[C@H]2SC1 (some centres undefined) | -2.66% | –
NC(=O)c1cccc(N)c1 | -2.31% | –
OCc1ccc(-c2nn(Cc3ccccc3)c3ccccc23)o1 | 82.9% | –
CC(C)NCC(O)c1ccc(NS(C)(=O)=O)cc1 (centres undefined) | -0.724% | –
CC1CC2C3CCC4=CC(=O)C=C[C@]4(C)[C@@]3(F)[C@@H](O)C[C@]2(C)[C@@]1(O)C(=O)CO (some centres undefined) | 5.49% | –
Cc1ccc(S(=O)(=O)N[C@@H](Cc2ccccc2)C(=O)CCl)cc1 | – | 3.29 µM (active)
N[C@@H](Cc1ccc(O)c(O)c1)C(=O)O | 4.55% | –
NC(=O)c1ccc2[nH]ccc2c1 | 9.87% | –
CCCCS(=N)(=O)CCC(N)C(=O)O (centres undefined) | -0.115% | –
COc1cc2ncnc(Nc3cccc(Cl)c3)c2cc1OC | 17.1% | –
COc1cc2nc(N3CCCN(C)CC3)nc(NC3CCN(Cc4ccccc4)CC3)c2cc1OC | -14.6% | –
CCN1CCCC1CNC(=O)c1cc(S(N)(=O)=O)ccc1OC (centres undefined) | 9.19% | –
O=C(O)C1CCCN(CCC=C(c2ccccc2)c2ccccc2)C1 (centres undefined) | 2.64% | –

— PubChem BioAssay (NCATS)
